Measured values as given in PubChem BioAssay (NCI).
The panel holds about 83,000 compounds, 20% with a hit somewhere; the sample as a whole holds those more often.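 Growth was measured after 48 h exposure to one concentration of compound in 96-well plates. Values under 10 count as active.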 Values without a mark were called inactive. Calls of active or inactive are those of the source.

Test system: CAKI-1 renal
Assay: NCI-60 one-dose screen, 48 h (100 = growth as untreated, 0 = no growth, -100 = all killed)
Settings: 10 µM unless noted
Description: Growth inhibition of the CAKI-1 human tumor cell line is measured as a screen for anti-cancer activity. Cells are grown in 96 well plates and exposed to the test compound for 48 hours. Compounds are tested at a single concentration, which is 10^-5 M for most compounds. The reported endpoint is percent growth (GI% or GIPRCNT), where numbers from 0 - 100% represent growth inhibition, and numbers from -100% - 0 represent cell death. For example, a value of 40 represents 60% growth inhibition. A value of 0 means no net growth occurred over the course of the experiment. A value of -40 indicates 40% of cells at the beginning of the experiment died by the end of the experiment. A value of -100 means all cells are dead at the end of the experiment.
NCI-60 Human Tumor Cell Lines Screen was performed using the standard one-dose NCI protocol, which is described in more detail at https://dtp.cancer.gov/discovery_development/nci-60/default.htm.
Compounds with GIPRCNT values below 10 were considered active. Activity score was based on GIPRCNT using the following formula: […]
Score is 0 for GIPRCNT values of 100 or above, 50 for GIPRCNT values of 0, and 100 for GIPRCNT values of -100.

SMILES | growth
O=[N+]([O-])c1ccc(SSc2ccc([N+](=O)[O-])cc2Cl)c(Cl)c1 | 87.7%
O/N=C/c1ccncc1 | 84.3%
Oc1c(C(Nc2ccccc2Br)c2ccccc2)ccc2cccnc12 (stereo not given) | 13.2%
CC[C@H](C)[C@H](N)C(=O)O | 95.6%
CCOC(=O)C1C(=O)C=C(c2cc(OC)c(OC)c(OC)c2)CC1c1sc(N(C)Cc2ccccc2)nc1Cl (stereo not given) | 46.8%
COc1cc(CN(CCC(O)N2CCCC2=O)Cc2ccc3c(c2)OCO3)cc(OC)c1OC (stereo not given) | 97.1%
COc1cc2c(cc1OC)-c1cc(OC)c(OC)cc1C(CN(C)C)C2 (stereo not given) | 11.6% [100 µM]
Cc1ccc(C)c2c1SC1=NNC(Oc3ccc(Cl)cc3)=C(C#N)C(=N)N12 | 87.4%
COc1ccc(C(=O)C(CN(C)C)c2ccc(OC)cc2)cc1 (stereo not given) | 73.9%
O=C(Nc1cccc(-n2ccc3c(NC(=O)c4ccccc4)nccc32)c1)c1ccc(N2CCOCC2)c(C(F)(F)F)c1 | 14.8%
C=CCOC(=O)C1=C(C)NC2=C(C(=O)CC(C)(C)C2)C1c1ccc(OC)cc1 (stereo not given) | 80.8%
CN1C(=O)NC(Cc2c[nH]c3c(Cl)cccc23)C1=O (stereo not given) | 125%
COc1ccc(Oc2nc(Nc3ccc(N4CCOCC4)cc3)ncc2NC(=O)Nc2cccc(OC)c2)cc1 | 62.2%
COc1ccc2nc3ccccc3c(NCc3ccc(Cl)cc3)c2c1 | 21.4%
Cc1ccc(NC(=O)c2cc(NCc3cc(O)ccc3O)ccc2O)cc1 | 107%
COc1ccc(C(=O)OC2C(OC3C(O)COC(O[C@H]4C[C@H]5[C@@H]6CC=C7C[C@@H](O)CC[C@]7(C)[C@H]6CC[C@]5(C)[C@H]4[C@H](C)C(=O)CCC(C)C)C3OC(=O)C(C)C)OCC(O)C2O)cc1 (stereo not given in full) | 3.21% (active)
COc1ccc(/C=C(\C#N)c2cc(OC)c(OC)c(OC)c2)cc1 | 41.4%
CC1(C)CC(=O)c2cc3c(N)c(C(=O)Nc4ccc(Cl)cc4)sc3nc2C1 | 134%
CN1C(=O)C(C(=O)/C=C/c2ccccc2C(=O)O)C(=O)N(C)C1=O | 90%
Clc1ccc(-c2cnc3c(-c4ccnc(N5CCNCC5)c4)cnn3c2)cc1 | -19.2% (active)

SMILES | growth
C/C(=N\Nc1ccc([N+](=O)[O-])cn1)c1ccc(N)cc1 | 101%
O=C(Nc1cccc(Cl)c1)Nc1ccccc1Cl | 71.4%
CCN(CCC#N)c1ccccc1 | 97.7%
COc1cc(OC)c(Cl)cc1N | 91.6%
CCN(CC)Cc1cc(Nc2ccnc3ccc(OC)cc23)ccc1O | 45.4%
O=C(NCCN1CCCCC1)n1cc(-c2ccncc2)c(-c2ccc(Cl)c(O)c2)n1 | 109%
Cc1cc2nc(CN)[nH]c2cc1C | 108%
CCCCCCCCCCCC1=NC(C)(C)CN1CCO | 75%
CCN(C(=O)CCl)C(C)(C)C(SSSC(c1ccc(Cl)cc1)C(C)(C)N(CC)C(=O)CCl)c1ccc(Cl)cc1 (stereo not given) | 29.1%
Clc1ccc(-c2cnc3nonc3n2)s1 | 94.1%
CC(NC(=O)c1ccccc1)C(=O)Nc1ccccc1 (stereo not given) | 107%
C=C1C[C@@]2(C)C(CC[C@]3(C)C2CC=C2C4CC(C)(C)C[C@@H](OC(=O)/C(C)=C\C)[C@]4(C(=O)O)CC[C@]23C)C(C)(C)C1=O (stereo not given in full) | -7.09% (active)
CCN(CC)CCNC(=O)n1cc(-c2ccncc2)c(-c2cc(Cl)cc(OC)c2)n1 | 68.1%
CCCCCCCCCCCCCC | 98.9%
CC1=C(O)C(=O)CC1 | 90.9%
O=C1/C=C/[C@@H](O)[C@@H]2C[C@@H](O)C[C@H]2/C=C/CCC[C@H]([C@@H](O)CO)O1 | 97.6%
CC1(C)CN(CCNc2nccc(-c3c(-c4cccc(O)c4)nc4sccn34)n2)S(=O)(=O)N1 | 32.5%
COc1ccc2c(c1)OC1=C(C(=O)OC1)C2c1cc(OC)c2c(c1)OCCO2 (stereo not given) | 48.1%
Cc1ccc(C)c(NC(=O)c2sc3c(=O)[nH]cnc3c2C)c1 | 64.5%
CC(C)CCSc1nc(-c2ccc(F)cc2)c(C#N)c(N2CCN(C)CC2)n1 | 60.8%
